One assay relates to Staphylococcus aureus. The settings on record: Concentration 32 ug.mL-1; ASSAY_TEST Inhibition of Bacterial Growth; detection method Absorption (OD600); MEDIA CAMHB; plate type 384well; NBS; CORNING #3640; time 18 hr.
The next assay relates to Escherichia coli. As to conditions: Concentration 32 ug.mL-1; ASSAY_TEST Inhibition of Bacterial Growth; detection method Absorption (OD600); MEDIA CAMHB; plate type 384well; NBS; CORNING #3640; time 18 hr.

As usually defined, the Inhibition is the drop in the measured response relative to a control, in per cent.

Results with a measured potency or affinity are listed apart.

With `c1ccc2nc3c4cccnc4c4ncccc4c3nc2c1`, the Inhibition in the assay on Staphylococcus aureus was 8.68%; in the assay on Escherichia coli, -14.57%.
For the molecule `CC(=O)c1cc(C(C)=O)cc(C(C)=O)c1`, the values for the Inhibition with Staphylococcus aureus and in the assay on Escherichia coli were 25.72% and -14.66%, respectively.
Consider `CC(=NN)c1cc(/C(C)=N/N)cc(/C(C)=N/N)c1`, for which the results for the Inhibition in the assay with Staphylococcus aureus and in the assay on Escherichia coli were 18.93% and 9.06%, respectively.
With `COC(=O)c1ccc(S)cc1`, the figures for the Inhibition in the assay with Staphylococcus aureus and in the assay on Escherichia coli were 8.34% and -21.23%, respectively.

These data come from ChEMBL document CHEMBL4513140, “CO-ADD screening of Lancaster University (UK) compounds” (2021).
